PubChem BioAssay (Tox21)
Values joined by “and” are separate entries in the source; they are usually repeats but may differ in a detail not shown here. Equal values may be shown once. Results filed as inconclusive are left out. The source holds several records for some structures; these can differ, active in one and inactive in another. Active and inactive are the calls of the source. Unless noted, calls follow the shape of the dose curve; as a rule, active = well fitted curve in the direction sought with a large enough effect in the repeat runs; inconclusive = weak or mixed curves; inactive = no such curve, though single readings can be large; an effect the other way counts as inactive or inconclusive.

Tests used:
[1] = qHTS assay to identify small molecule antagonists of the thyroid receptor (TR) signaling pathway - cell viability counter screen (AID 743064); settings: GH3.TRE-Luc viability, CellTiter-Fluor, 24 h; series mostly up to 70.3 µM; also: nearly all actives have a fitted effect of over 50% in size; also: potency is read from the fitted curve at half-maximal effect
Method in brief: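 GH3.TRE-Luc cells, 4 h pre-plating; cpd + T3 1 nM final; 37 °C 23.5 h; CellTiter-Fluor 30 min; fluorescence read.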

[2] = qHTS assay to identify small molecule antagonists of the thyroid receptor (TR) signaling pathway (AID 743065); settings: GH3.TRE-Luc, T3-stimulated luciferase inhibition, 23.5 h; series mostly up to 70.3 µM; also: nearly all actives have a fitted effect of over 55% in size; also: potency is read from the fitted curve at half-maximal effect
Method in brief: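 GH3.TRE-Luc rat pituitary cells (two TREs driving luciferase) were dosed with compound, then stimulated with 1 nM T3 (final) for 23.5 h at 37 C. ONE-Glo luminescence was the read-out, with CellTiter-Fluor fluorescence as the cytotoxicity counter-screen.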

[3] = tested on: thyroid hormone receptor (rat, GH3 cells); assay: qHTS assay to identify small molecule agonists of the thyroid receptor (TR) signaling pathway (AID 743066; calls by dose curve); settings: GH3.TRE-Luc cells, TR agonist luciferase, 24 h; series mostly up to 83.9 µM
[4] = qHTS assay to identify small molecule antagonists of the estrogen receptor alpha (ER-alpha) signaling pathway using the BG1 cell line - cell viability counter screen (AID 743081); settings: BG1Luc4E2 viability, CellTiter-Fluor, 22 h; series mostly up to 70.3 µM;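 also: compound given together with 17beta-estradiol as the ER stimulus; nearly all actives have a fitted effect of over 45% in size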
Aromatase (Homo sapiens) = Aromatase (Homo sapiens) (UniProt P11511); assay: qHTS assay to identify aromatase inhibitors (AID 743083); settings: MCF-7 aro ERE, testosterone-driven ERE luciferase, 24 h; series mostly up to 70.3 µM; also: nearly all actives have a fitted effect of over 55% in size; also: potency is read from the fitted curve at half-maximal effect
[5] = qHTS assay to identify small molecule that activate the aryl hydrocarbon receptor (AhR) signaling pathway - cell viability counter screen (AID 743086); settings: HepG2-AhR-luc viability, CellTiter-Fluor, 24 h; series mostly up to 70.3 µM; also: nearly all actives have a fitted effect of over 45% in size; also: potency is read from the fitted curve at half-maximal effect
Method in brief: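 HepG2-AhR-luc (HG2L7.5c1) cells, 4000/well, treated 24 h at 37 C with compound; viability measured as CellTiter-Fluor fluorescence after 30 min in the same wells as the luciferase read.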

[6] = target: Peroxisome proliferator-activated receptor gamma (Homo sapiens) (UniProt P37231); assay: qHTS assay to identify small molecule agonists of the peroxisome proliferator-activated receptor gamma (PPARg) signaling pathway (AID 743094; active = well fitted activation curve with a large enough effect in the signal ratio in the repeat runs, not every such curve was filed as active; the % refers to the signal ratio); settings: HEK293H PPARg-UAS-bla, beta-lactamase FRET ratio, 17 h; series mostly up to 57 µM
Method in brief: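 HEK293H PPARg-bla cells, 5 h settle at 37C/5% CO2; compound (DMSO) 17 h, 37C; B/G FRET substrate 1 h RT; fluorescence intensity read-out. qHTS format.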

[7] = target: Peroxisome proliferator-activated receptor gamma (Homo sapiens) (UniProt P37231); assay: qHTS assay to identify small molecule antagonists of the peroxisome proliferator-activated receptor gamma (PPARg) signaling pathway (AID 743191; calls by dose curve; also: nearly all actives have a fitted effect of over 30% in size; also: potency is read from the fitted curve at half-maximal effect); settings: HEK293H PPARg-UAS-bla, beta-lactamase ratio, antagonist, 17 h; series mostly up to 62.6 µM
Method in brief: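 GeneBLAzer PPARg UAS-bla HEK293H cells, 5 h post-plating, exposed to compounds 17 h at 37C. LiveBLAzer B/G FRET substrate added for 1 h at room temperature; beta-lactamase reporter read by fluorescence intensity.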

[8] = qHTS assay to identify small molecule antagonists of the peroxisome proliferator-activated receptor gamma (PPARg) signaling pathway - cell viability counter screen (AID 743194); settings: PPARg-bla HEK293H viability, CellTiter-Glo luminescence, 17 h, co-treated with 50 nM rosiglitazone; series mostly up to 62.6 µM; also: nearly all actives have a fitted effect of over 55% in size; also: potency is read from the fitted curve at half-maximal effect
Method in brief: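 Cytotoxicity counter screen in PPARg-bla HEK293H cells, same wells as reporter assay. Compounds plus 50 nM rosiglitazone (final) for 17 h at 37 C, then viability read by CellTiter-Glo luminescence.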

[9] = qHTS assay for small molecule agonists of the antioxidant response element (ARE) signaling pathway (AID 743202; active = well fitted activation curve with a large enough effect in the signal ratio in the repeat runs, not every such curve was filed as active; the % refers to the signal ratio); settings: HepG2 ARE-bla reporter, beta-lactamase FRET, 16 h; series mostly up to 73.3 µM
Method in brief: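 HepG2 ARE-bla cells; 16 h treatment at 37 C; FRET-based beta-lactamase fluorescence read after 2 h substrate incubation at room temperature.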

[10] = qHTS assay for small molecule agonists of the antioxidant response element (ARE) signaling pathway - cell viability counter screen (AID 743203; calls by dose curve; also: nearly all actives have a fitted effect of over 55% in size; also: potency is read from the fitted curve at half-maximal effect); settings: ARE-bla HepG2 viability, CellTiter-Glo luminescence, 16 h; series mostly up to 73.3 µM
Method in brief: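 Luminescence read-out (CellTiter-Glo, 30 min at room temperature) measured cell viability in the same wells as the ARE beta-lactamase reporter. HepG2 ARE-bla cells were treated with compounds for 16 hrs at 37C/5% CO2.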

[11] = qHTS assay for small molecule activators of the heat shock response signaling pathway (AID 743210; active = well fitted activation curve with a large enough effect in the signal ratio in the repeat runs, with a control signal flat, not every such curve was filed as active; the % refers to the signal ratio;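 also: HeLa cells with beta-lactamase reporter driven by heat shock elements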); settings: HeLa HSE-bla reporter, beta-lactamase ratio, 5 h; series mostly up to 62.6 µM
Method in brief: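 Following overnight attachment, HSE-bla HeLa cells received test compounds for 5 h at 37 C; beta-lactamase activity was then detected via FRET substrate fluorescence.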

[12] = qHTS assay to identify small molecule antagonists of the estrogen receptor alpha (ER-alpha) signaling pathway - cell viability counter screen (AID 743074; calls by dose curve; also: nearly all actives have a fitted effect of over 45% in size); settings: ERalpha-bla HEK293 viability, CellTiter-Glo luminescence, 18 h; series mostly up to 69.4 µM
[13] = qHTS assay for small molecule activators of the heat shock response signaling pathway - cell viability counter screen (AID 743209); settings: HSE-bla HeLa viability, CellTiter-Glo luminescence, 5 h; series mostly up to 62.6 µM; also: nearly all actives have a fitted effect of over 50% in size
Method in brief: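 HSE-bla HeLa; 1500 cells/well; overnight 37 C, 5% CO2; compound 5 h 37 C; LiveBLAzer B/G substrate 2.5 h RT; CellTiter-Glo 30 min RT; luminescence.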

[14] = target: Estrogen receptor (Homo sapiens) (UniProt P03372); assay: qHTS assay to identify small molecule antagonists of the estrogen receptor alpha (ER-alpha) signaling pathway (AID 743069; active = well fitted curve in the direction sought with a large enough effect in the signal ratio in the repeat runs, not every such curve was filed as active; the % refers to the signal ratio); settings: HEK293 ER-alpha-UAS-bla, beta-lactamase ratio, antagonist mode; series mostly up to 69.4 µM
Method in brief: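 In this cell-based reporter format, GripTite HEK293 cells harbouring ER-alpha-UAS-bla were grown overnight with 2% charcoal-stripped FBS, dosed with DMSO-dissolved compounds, then challenged with 17beta-estradiol. After 18 hr at 37C, beta-lactamase activity was detected by FRET fluorescence.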

[15] = target: Estrogen receptor (Homo sapiens) (UniProt P03372); assay: qHTS assay to identify small molecule agonists of the estrogen receptor alpha (ER-alpha) signaling pathway (AID 743075; calls by dose curve); settings: HEK293 ER-alpha-UAS-bla, beta-lactamase FRET ratio, 18 h; series mostly up to 70.1 µM
[16] = target: Estrogen receptor (Homo sapiens) (UniProt P03372); assay: qHTS assay to identify small molecule agonists of the estrogen receptor alpha (ER-alpha) signaling pathway using the BG1 cell line (AID 743079); settings: BG1Luc4E2 cells, ERE-luciferase agonist, 22 h; activation: at 70.3 µM (top of the series); also: nearly all actives have a fitted effect of over 20% in size; also: potency is read from the fitted curve at half-maximal effect
[17] = qHTS assay to identify small molecule antagonists of the estrogen receptor alpha (ER-alpha) signaling pathway using the BG1 cell line (AID 743080; calls by dose curve;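 also: BG1 cells stimulated with 17beta-estradiol alongside compound; nearly all actives have a fitted effect of over 25% in size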); settings: BG1Luc4E2 ERE-luciferase antagonist mode, luminescence; series mostly up to 70.3 µM
Method in brief: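 BG1Luc4E2, endogenous ER-alpha, 4xERE-luc; 5 d charcoal-stripped FBS, phenol red free; 24 h plating; cpd + 17beta-estradiol 21.5 h, 37 C/5% CO2; CellTiter-Fluor viability 30 min, then ONE-Glo luciferase 30 min RT.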

[18] = qHTS assay to identify aromatase inhibitors - cell viability counter screen (AID 743084); settings: MCF-7 aro ERE viability, CellTiter-Fluor, 24 h; series mostly up to 70.3 µM; also: potency is read from the fitted curve at half-maximal effect
[19] = target: Aryl hydrocarbon receptor (Homo sapiens) (UniProt P35869); assay: qHTS assay to identify small molecule that activate the aryl hydrocarbon receptor (AhR) signaling pathway (AID 743085); settings: HepG2 AhR-luc (HG2L7.5c1), luciferase, 24 h; series mostly up to 70.3 µM;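 also: HG2L7.5c1 human HepG2 liver cells with stably integrated DRE-driven firefly reporter; nearly all actives have a fitted effect of over 15% in size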
Method in brief: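 Luminescence read-out: ONE-Glo reagent, 30 min at room temperature, in HG2L7.5c1 HepG2 reporter cells treated 24 h at 37C. Viability was measured beforehand by CellTiter-Fluor fluorescence after 30 min at 37C.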

Measured: Potency

Estrogen receptor (Homo sapiens), sequence (P03372 whole entry, looked up): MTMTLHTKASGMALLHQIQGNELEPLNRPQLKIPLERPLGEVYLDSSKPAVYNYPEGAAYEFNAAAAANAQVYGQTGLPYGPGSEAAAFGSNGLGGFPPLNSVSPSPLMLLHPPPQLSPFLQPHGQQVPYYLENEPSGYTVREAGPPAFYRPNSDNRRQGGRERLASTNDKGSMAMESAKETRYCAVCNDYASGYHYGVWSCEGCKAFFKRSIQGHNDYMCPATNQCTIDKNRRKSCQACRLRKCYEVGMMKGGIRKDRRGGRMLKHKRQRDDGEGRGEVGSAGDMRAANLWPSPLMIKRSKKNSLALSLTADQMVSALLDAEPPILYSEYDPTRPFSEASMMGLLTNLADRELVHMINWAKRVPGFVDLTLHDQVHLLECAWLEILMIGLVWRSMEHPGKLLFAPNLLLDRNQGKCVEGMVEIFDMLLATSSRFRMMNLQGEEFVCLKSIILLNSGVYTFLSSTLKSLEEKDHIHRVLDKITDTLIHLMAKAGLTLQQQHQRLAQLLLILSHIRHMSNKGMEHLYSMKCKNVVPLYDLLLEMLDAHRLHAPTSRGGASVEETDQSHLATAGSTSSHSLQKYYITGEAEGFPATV
Aromatase (Homo sapiens), sequence (P11511 whole entry, looked up): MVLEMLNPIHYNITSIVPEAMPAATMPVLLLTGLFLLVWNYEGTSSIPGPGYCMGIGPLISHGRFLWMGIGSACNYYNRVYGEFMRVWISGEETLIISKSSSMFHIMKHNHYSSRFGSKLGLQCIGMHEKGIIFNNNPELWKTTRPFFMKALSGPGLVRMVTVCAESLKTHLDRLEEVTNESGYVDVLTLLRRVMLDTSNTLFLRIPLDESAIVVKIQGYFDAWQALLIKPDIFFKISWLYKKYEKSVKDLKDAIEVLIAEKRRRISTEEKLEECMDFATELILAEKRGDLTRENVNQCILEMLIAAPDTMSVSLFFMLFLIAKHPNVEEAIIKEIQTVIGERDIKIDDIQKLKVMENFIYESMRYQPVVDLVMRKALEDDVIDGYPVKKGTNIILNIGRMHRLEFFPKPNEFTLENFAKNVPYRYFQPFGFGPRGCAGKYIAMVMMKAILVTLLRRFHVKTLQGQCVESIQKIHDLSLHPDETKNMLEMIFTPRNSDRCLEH
Peroxisome proliferator-activated receptor gamma (Homo sapiens), sequence (P37231 whole entry, looked up): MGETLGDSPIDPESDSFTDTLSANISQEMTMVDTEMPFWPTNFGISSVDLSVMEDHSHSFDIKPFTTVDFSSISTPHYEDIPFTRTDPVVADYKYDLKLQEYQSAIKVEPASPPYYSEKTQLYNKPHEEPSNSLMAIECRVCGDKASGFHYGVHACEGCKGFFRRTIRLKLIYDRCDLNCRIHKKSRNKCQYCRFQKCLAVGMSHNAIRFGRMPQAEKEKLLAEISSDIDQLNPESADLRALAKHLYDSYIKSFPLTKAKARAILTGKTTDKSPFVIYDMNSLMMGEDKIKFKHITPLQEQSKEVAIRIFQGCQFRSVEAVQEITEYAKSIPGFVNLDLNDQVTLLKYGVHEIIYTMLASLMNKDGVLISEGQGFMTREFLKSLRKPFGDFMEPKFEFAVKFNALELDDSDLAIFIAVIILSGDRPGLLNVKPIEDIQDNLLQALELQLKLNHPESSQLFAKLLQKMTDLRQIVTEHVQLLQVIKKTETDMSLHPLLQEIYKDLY
Aryl hydrocarbon receptor (Homo sapiens), sequence (P35869 whole entry, looked up): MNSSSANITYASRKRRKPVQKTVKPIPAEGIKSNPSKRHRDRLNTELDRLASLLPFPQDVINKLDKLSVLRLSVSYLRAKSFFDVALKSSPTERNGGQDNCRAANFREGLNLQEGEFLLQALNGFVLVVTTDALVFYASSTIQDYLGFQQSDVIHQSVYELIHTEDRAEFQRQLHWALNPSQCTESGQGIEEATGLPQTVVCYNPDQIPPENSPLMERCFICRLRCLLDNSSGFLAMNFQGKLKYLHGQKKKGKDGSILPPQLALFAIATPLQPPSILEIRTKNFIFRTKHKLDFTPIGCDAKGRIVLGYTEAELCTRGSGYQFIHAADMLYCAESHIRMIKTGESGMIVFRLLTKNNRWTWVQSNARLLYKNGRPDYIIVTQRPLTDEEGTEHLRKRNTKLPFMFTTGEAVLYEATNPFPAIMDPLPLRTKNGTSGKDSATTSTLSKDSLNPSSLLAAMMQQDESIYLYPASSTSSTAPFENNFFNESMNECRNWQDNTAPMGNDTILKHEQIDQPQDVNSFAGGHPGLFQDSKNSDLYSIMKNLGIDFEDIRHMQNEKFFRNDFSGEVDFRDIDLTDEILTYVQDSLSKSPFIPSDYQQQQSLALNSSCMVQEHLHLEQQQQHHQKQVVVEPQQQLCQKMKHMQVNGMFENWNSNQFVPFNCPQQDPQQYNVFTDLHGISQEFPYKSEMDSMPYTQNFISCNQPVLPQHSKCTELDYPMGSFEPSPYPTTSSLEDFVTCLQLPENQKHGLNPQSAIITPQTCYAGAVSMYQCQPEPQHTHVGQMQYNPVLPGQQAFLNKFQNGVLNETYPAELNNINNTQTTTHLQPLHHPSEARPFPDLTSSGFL

CCC1NC(=O)c2cc(S(N)(=O)=O)c(Cl)cc2N1 (stereo not drawn)
inactive: [1] | [2] | [3] | [4] | Aromatase (Homo sapiens) | [5] | [6] | [7] | [8] | [9] | [10] | [11]

NNC(=O)CP(=O)(c1ccccc1)c1ccccc1
inactive: [1] | [2] | [3] | [12] | [4] | [5] | [8] | [9] | [10] | [13] | [11]

CN1CCCC(CC2c3ccccc3Sc3ccccc32)C1 (stereo not drawn)
active: [1] 9.02 µM | [2] 7.17 µM | [7] 10.6 µM | [8] 16.8 µM
inactive: [14] | [12] | [15] | [16] | [17] | [4] | Aromatase (Homo sapiens) | [18] | [19] | [13] | [11]

C=Cc1ccc(S(=O)(=O)O)cc1
inactive and 9.69 µM (active): [1]
inactive: [3] | [14] | [12] | [15] | [17] | [4] | Aromatase (Homo sapiens) | [18] | [19] | [5] | [6] | [13]
23.7 µM (active) and inactive: [16]

CCC(=O)C1CC(C(C)C)CC=C1C (stereo not drawn)
inactive: [2] | [3] | [14] | [12] | [15] | [16] | [17] | [4] | Aromatase (Homo sapiens) | [18] | [19] | [5] | [6] | [7] | [8] | [10] | [13] | [11]

Nc1nnc(-c2ccc([N+](=O)[O-])o2)o1
inactive: [12] | [15] | [6] | [7] | [13] | [11]
active: [1] 61.1 µM | Aromatase (Homo sapiens) 48.6 µM | [18] 61.1 µM | [5] 54.5 µM | [10] 48.6 µM

CC(C)C(O)(c1ccc(OC(F)(F)F)cc1)c1cncnc1 (stereo not drawn)
inactive: [1] | [3] | [12] | [4] | Aromatase (Homo sapiens) | [18] | [19] | [5] | [8] | [10] | [13]

CO[C@]1(NC(=O)CSC(F)F)C(=O)N2C(C(=O)O)=C(CSc3nnnn3CCO)CO[C@H]21
inactive: [2] | [3] | [14] | [12] | [15] | [16] | [17] | [4] | Aromatase (Homo sapiens) | [18] | [19] | [5] | [6] | [7] | [8] | [9] | [13] | [11]

FC(F)(F)c1ccccc1Cl
inactive: [2] | [3] | [14] | [12] | [15] | [16] | [17] | [4] | Aromatase (Homo sapiens) | [18] | [19] | [5] | [6] | [8] | [9] | [10] | [13] | [11]

C/C=C\C/C=C/CCCCCCCCOC(C)=O
active: [2] 68.6 µM
inactive: [3] | [14] | [12] | [15] | [16] | [17] | [4] | Aromatase (Homo sapiens) | [19] | [5] | [8] | [13]

C1COC1
inactive: [2] | [3] | [14] | [12] | [15] | [17] | [4] | Aromatase (Homo sapiens) | [18] | [19] | [5] | [6] | [7] | [8] | [9] | [13] | [11]

C=COCC(C)C
inactive: [2] | [3] | [12] | [15] | [16] | [17] | [4] | Aromatase (Homo sapiens) | [18] | [19] | [5] | [6] | [7] | [9] | [10] | [13] | [11]

CCCCCC[C@@H](O)C/C=C\CCCCCCCC(=O)OCC(O)CO (stereo partly drawn)
inactive: [2] | [3] | [12] | [15] | [16] | [17] | [4] | Aromatase (Homo sapiens) | [18] | [19] | [5] | [6] | [7] | [8] | [9] | [10] | [13]

O=C(O)c1ccc(OCCCOc2ccc(C(=O)O)cc2)cc1
inactive: [1] | [12] | [4] | Aromatase (Homo sapiens) | [18] | [19] | [5] | [6] | [8] | [10] | [13]
